Values without a mark were called inactive.
System: primary human airway basal cells (HBEC, luciferase-transduced)
Experiment: proliferation (luciferase bioluminescence) Z score relative to plate mean; higher = more proliferation / more cells, active = 1.96 or more
Conditions: donor: 1; 0.5 µM; library: ENZO Libraries; 4 days
Protocol: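 Primary human bronchial epithelial (airway basal) cells from two donors, lentivirally transduced with pHIV-Luc-ZsGreen, were seeded at 2000 cells/well in 384-well plates in FAD medium with ENZO or Prestwick library compounds and cultured for 4 days. Luciferin was then added and bioluminescence was read as a measure of cell number. Relative light units were converted to Z scores against the plate, and the mean of triplicate wells is reported.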

SMILES | proliferation
COC[C@H]1OC(=O)c2coc3c2[C@@]1(C)C1=C(C3=O)[C@@H]2CCC(=O)[C@@]2(C)C[C@H]1OC(C)=O [Wortmannin] | -1.04
N#CC(C#N)=Cc1cc(O)c(O)c(O)c1 | -0.0382
CCC(=O)CCCCC[C@@H]1NC(=O)[C@H]2CCCCN2C(=O)[C@H]([C@@H](C)CC)NC(=O)[C@H](Cc2cn(OC)c3ccccc23)NC1=O [Apicidin] | -0.149
N#CC(C#N)=Cc1ccc(O)c(O)c1 | 0.456
N#CC(C#N)=Cc1ccc([N+](=O)[O-])c(O)c1 | -0.571
C/C(O)=C(\C#N)C(=O)Nc1cc(Br)ccc1Br | 0.22
N#CC(C#N)=Cc1cc(O)c(O)c([N+](=O)[O-])c1 | -0.414
Cc1cc(O)c2c(=O)c3c(O)cc(O)c4c5c(O)cc(O)c6c(=O)c7c(O)cc(C)c8c1c2c(c34)c(c78)c65 [Hypericin] | 0.248
N[C@@H]1C[C@H]1c1ccccc1.N[C@H]1C[C@@H]1c1ccccc1 [Tranylcypromine hemisulfate] | -0.212
CC(=O)c1c(O)c(C)c(O)c(Cc2c(O)c3c(c(C(=O)/C=C/c4ccccc4)c2O)OC(C)(C)C=C3)c1O [Rottlerin] | 0.583
N#C/C(=C\c1ccc(O)c(O)c1)C(N)=S | -0.0372
NCCc1ccc(S(=O)(=O)F)cc1 | -0.284
CC(=O)Oc1ccc(/C=C/c2cc(OC(C)=O)cc(OC(C)=O)c2)cc1 [Triacetylresveratrol] | 1.28

Same assay, conditions: donor: 1; 5 µM; library: ENZO Libraries; 4 days

SMILES | proliferation
COC[C@H]1OC(=O)c2coc3c2[C@@]1(C)C1=C(C3=O)[C@@H]2CCC(=O)[C@@]2(C)C[C@H]1OC(C)=O [Wortmannin] | -0.831
N#CC(C#N)=Cc1cc(O)c(O)c(O)c1 | -0.000622
CCC(=O)CCCCC[C@@H]1NC(=O)[C@H]2CCCCN2C(=O)[C@H]([C@@H](C)CC)NC(=O)[C@H](Cc2cn(OC)c3ccccc23)NC1=O [Apicidin] | -0.303
N#CC(C#N)=Cc1ccc(O)c(O)c1 | 0.134
N#CC(C#N)=Cc1ccc([N+](=O)[O-])c(O)c1 | -0.0791
C/C(O)=C(\C#N)C(=O)Nc1cc(Br)ccc1Br | 0.228
N#CC(C#N)=Cc1cc(O)c(O)c([N+](=O)[O-])c1 | -0.101
Cc1cc(O)c2c(=O)c3c(O)cc(O)c4c5c(O)cc(O)c6c(=O)c7c(O)cc(C)c8c1c2c(c34)c(c78)c65 [Hypericin] | -0.261
N[C@@H]1C[C@H]1c1ccccc1.N[C@H]1C[C@@H]1c1ccccc1 [Tranylcypromine hemisulfate] | -0.48
CC(=O)c1c(O)c(C)c(O)c(Cc2c(O)c3c(c(C(=O)/C=C/c4ccccc4)c2O)OC(C)(C)C=C3)c1O [Rottlerin] | -0.384
N#C/C(=C\c1ccc(O)c(O)c1)C(N)=S | -0.285
NCCc1ccc(S(=O)(=O)F)cc1 | -0.0822
CC(=O)Oc1ccc(/C=C/c2cc(OC(C)=O)cc(OC(C)=O)c2)cc1 [Triacetylresveratrol] | 4.6 (active)
